The source made the active and inactive calls. Calls come from the whole dose curve; as a rule, active = well fitted curve in the direction sought with a large enough effect; inconclusive = small, poorly fitted or top-dose-only effect, or another doubt; inactive = no such curve, though single readings can be large or run the other way.
Assay: Validation qHTS assay for inhibitors of Activation Induced Cytidine Deaminase (AID): UDG Counterscreen signal (AID 1347427)
Conditions: biochemical UDG counterscreen, fluorescence signal; series mostly up to 115 µM
Text: Assay Provider (PI) Patricia Gearhart Ph.D.
National Institute on Aging
National Institute of Health (NIH), Bethesda, MD
Assay Provider (PI) Rahul Kohli Ph.D.
Perelman School of Medicine
University of Pennsylvania, Philadelphia, PA
Activation-Induced Deaminase (AID) is a cytosine deaminase which converts cytosine into uracil within stretches of ssDNA. The presence of uracil in DNA initiates a cascade of mutagenic DNA repair to introduce point mutations and DNA double strand breaks. Specific targeting of AID to the immunoglobulin heavy chain loci (Igh) promotes mutagenesis in the antibody variable region for somatic hypermutation (SHM) or switch regions leading to class switch recombination (CSR). However, AID also plays a role in accumulating unnecessary mutations across the genome. Mis-targeting of AID results in the initiation of tumor development and leads to greater drug resistance among cancer cells when continually expressed. To identify an AID inhibitor, a small molecule library will be screened in collaboration with NCATS core facility at NIH. To confirm biological function, inhibitors will be examined in an in vitro murine B-cell activation assay and subsequent secondary validation screens. Top molecules will be further screened to identify inhibitory efficacy against a wild type primary splenocytes assay. Using these approaches, we hope to identify a small molecule with great efficacy and low toxicity for use as a molecular probe to further characterize AID's intricacies, or even as a therapeutic.
A FRET based analysis of cytosine deamination, was developed to identify potential inhibitors of AID catalytic activity. This screen has two signal output, Read 1 evaluates the AID inhibition response. The second readout (Read 2) evaluates UDG response and is uses as a counterscreen to exclude false positive inhibitors. Inhibition in AID and inactivity in the UDG signal is the desired outcome for this assay.
SEQUENCE No. (e.g., 1, 2, 3, etc.); […] (e.g., Cells, Incubation, Reagent, etc.); VALUE; DESCRIPTION
1a; Reagent; 3 uL; [4/3x] 1 uM AID/2.67 U/mL UDG
1b; Reagent; 3 uL; 2 U/mL UDG
1c; Reagent; 3 uL; 1 uM AID
2a; Compound; 46 nL; Follow-up plates (0.64 uM - 10 mM)
2b; Control; 46 nL; ATA ([…] - 10 mM)
3; Time; 10 min; incubation at room temperature
5; Time; 4 hr; incubation at room temperature
6; Reagent; 4 uL; [2x] 250 mM NaOH
7; Time; 15 sec; centrifuge at 1000 rpm
8; Time; 30 min; incubation at room temperature
9a; Detection; fluorescence (Read 1: AID); EnVision (PerkinElmer) plate reader, 540 excitation and 590 emission filters
9b; Detection; fluorescence (Read 2: UDG); EnVision (PerkinElmer) plate reader, 560 excitation and 665 emission filters
NOTES (numbers refer to sequence above)
1a; Reagents were dispensed in a medium-binding black solid-bottom Greiner plates (789176F) using a BioRptr liquid dispenser. Dispense 3 uL of [4/3x] 1 uM AID (provided by Kohli lab) and [4/3x] 2 U/mL UDG (NEB M0280L) into columns 1, 2, 5 to 48.
1b; Dispense 3 uL of [4/3x] 2 U/mL UDG into column 3.
1c; Dispense 3 uL of [4/3x] 1 uM AID into column 4.
2b; 10 mM Aurintricarboxylic Acid (Sigma A1895) (ATA, 8-point, n = 2, 1:2.5 dilution in column 2) double pin-transferred (Dip Factor = 2) using the Kalypsys (Wako USA) pintool equipped with a 1536 pinhead for a [final] range of 186 nM - 114 uM.
3; Room temperature incubation.
4; Dispense 1 uL of substrate mixture from the Kohli lab [4x] […] DJC20 and [4x] 250 nM DJC23 into columns 1 to 48 .
5; Room temperature incubation.
6; Dispense 4 uL of substrate mixture [2x] 250 mM NaOH into columns 1 to 48.
7; Centrifugation step to remove bubbles.
8; Room temperature incubation
9a; Fluorescence signal (column label AID) was read using the EnVision plate reader. Excitation filter = 540(8) nm, barcode = 311; Emission filter = 590(20) nm, barcode = 217; Mirror = D555, barcode = 405.
9b; Fluorescence signal (column label UDG) was read using the EnVision plate reader. […]

| Structure (SMILES) | outcome |
| --- | --- |
| Cn1cnc(CCN)c1 | inactive |
| C#CCOC(=O)C1=CCCN(C)C1 | inactive |
| COc1cc(C(O)CN)ccc1O (stereo not given) | inactive |
| CCCCc1ccc(C(=O)O)nc1 | inactive |
| COC(=O)[C@@H](N)CCCN=C(N)N[N+](=O)[O-] | inactive |
| NC(CCP(=O)(O)O)C(=O)O (stereo not given) | inactive |
| CC(=O)NCCc1c[nH]c2ccccc12 | inactive |
| C[N+]1(C)C2CCC1CC(OC(=O)C(CO)c1ccccc1)C2 (stereo not given) | inactive |
| C=CCN1CC[C@]23CCCCC2[C@H]1Cc1ccc(O)cc13 (stereo not given in full) | inactive |
| O=C1CCCN1CC#CCN1CCCC1 | inactive |
| CC(=O)[C@H]1CCC2C3CC[C@H]4C[C@H](O)CC[C@]4(C)C3CC[C@@]21C (stereo not given in full) | inactive |
| NCCc1c[nH]c2ccccc12 | inactive |
| CN1C2CCC1CC(OC(=O)c1cc(Cl)cc(Cl)c1)C2 (stereo not given) | inactive |
| CCCN(CCC)[C@@H]1CCc2ccc(O)cc2C1 | inactive |
| S=C(NC1CCCCC1)N1CCC(c2cnc[nH]2)CC1 | inactive |
| C/C=C(/C)C(=O)O[C@H]1C(C)=C2[C@H]([C@@H]1OC(=O)CCCCCCC)[C@@](C)(OC(C)=O)C[C@H](OC(=O)CCC)[C@@]1(O)[C@H]2OC(=O)[C@@]1(C)O | inactive |
| CCCN1CCC[C@H](c2cccc(O)c2)C1 | inactive |
| CC[C@@H](C(N)=O)N1CCCC1=O | inactive |
| CC(C)NC(C)Cc1ccc(I)cc1 (stereo not given) | inactive |
| O=C(Cc1ccc(Cl)c(Cl)c1)N1CCCCC1CN1CCCC1 (stereo not given) | inactive |

| Structure (SMILES) | outcome |
| --- | --- |
| CC(C)Oc1cccnc1N(C)C1CCN(Cc2ccccc2)CC1 | inactive |
| C[C@]12CCC3C(CC[C@H]4C[C@H](O)CC[C@]34C)C1CC[C@@H]2C(=O)CO (stereo not given in full) | inactive |
| C[C@]12N[C@H](Cc3ccccc31)c1ccccc12 | inactive |
| NC(=O)CN1CC(O)CC1=O (stereo not given) | inactive |
| NC(=NCCC[C@H](N)C(=O)O)N[N+](=O)[O-] | inactive |
| O=C(N[C@H]1CN2CCC1CC2)c1ccc(Cl)cc1 | inactive |
| CC[C@@]1(O)C(=O)OCc2c1cc1n(c2=O)Cc2cc3ccccc3nc2-1 | inactive |
| Oc1ccc2c3c1O[C@H]1c4[nH]c5c(c4C[C@@]4(O)[C@@H](C2)N(CC2CC2)CC[C@]314)C[C@@]1(O)[C@H]2Cc3ccc(O)c4c3[C@@]1(CCN2CC1CC1)[C@H]5O4 | inactive |
| NC(CP(=O)(O)O)C(=O)O (stereo not given) | inactive |
| CCCN(CCC)C1CCc2ccc(O)cc2C1 (stereo not given) | inactive |
| CCCN1CCO[C@@H]2c3cc(O)ccc3OC[C@H]21 | inactive |
| CC1=NN=C(c2ccc(N)cc2)c2cc3c(cc2C1)OCO3 | inactive |
| O=C(O)CC[N+](=O)[O-] | inactive |
| Cc1nccc2c1[nH]c1ccccc12 | inactive |
| C[C@@H](N)Cc1cnc[nH]1 | inactive |
| CNCCc1ccc(O)c(O)c1 | inactive |
| C[C@@H]1O[C@H](C[N+](C)(C)C)C[C@H]1O | inactive |
| c1ccc2sc(C3(N4CCCCC4)CCCCC3)cc2c1 | inactive |
| NC1CCc2cc(O)c(O)cc2C1 (stereo not given) | inactive |
| c1ccc(C2(c3ccccc3)CC2C2=NCCN2)cc1 (stereo not given) | inactive |

From PubChem BioAssay (NCATS)
